Hits are enriched below; roughly 2.2% of the tested compounds scored in any of these assays.
Hsp70 act: switches on Hsp70 transcription; 200,000 compounds, 0.04% hits; activation, % at 10 µM; HeLa Hsp70 promoter luciferase reporter, luminescence; scaled: vehicle 0, proteasome-inhibitor control 100%; AID 1203;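 active = activation above the mean across all tested compounds plus 3 SD, cutoff set per campaign, cut at about 5.5% in these data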;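 note: 100% = MG132 at 30 µM as the positive control and 0% = DMSO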
GalR3 antag: antagonists of human GalR3; 360,000 compounds, 0.44% hits; AID 651719; HEK293 GalR3-CNG cAMP membrane potential fluorescence; galR3 body fused to GalR1 C-terminus; O60755; inhibition, % at 3 µM;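 active = inhibition above the screen-wide average plus 3 SD, cut at about 13% in these data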;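 note: forskolin and galanin both at EC90 stimulate the cells; cAMP rise reported by CNG channel membrane potential dye signal; 0% = forskolin plus galanin with DMSO and 100% = forskolin alone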
Target sequence (O60755 1-299 limits assumed): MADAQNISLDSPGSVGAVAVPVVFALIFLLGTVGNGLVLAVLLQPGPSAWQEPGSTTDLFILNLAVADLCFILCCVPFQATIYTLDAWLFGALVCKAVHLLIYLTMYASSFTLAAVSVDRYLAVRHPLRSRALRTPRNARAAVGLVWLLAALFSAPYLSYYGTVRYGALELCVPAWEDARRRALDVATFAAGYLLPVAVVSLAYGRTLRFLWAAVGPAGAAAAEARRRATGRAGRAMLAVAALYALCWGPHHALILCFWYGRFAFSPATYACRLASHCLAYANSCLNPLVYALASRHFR
SMARCA2 activ: SMARCA2 function activation, primary screen | 370,000 compounds, 1% hits | MG213 cells, MMTV-luciferase reporter, dexamethasone, overnight | activation, % at 9.1 µM; in the data active = activation above about 7.8%;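 note: 0% = vehicle wells and 100% = reference activator wells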
HIF activator: HIF pathway transcriptional activation; U2OS HRE-luciferase reporter, luminescence; normalized: DMSO 0%, desferrioxamine 100%; activation, % at 7.5 µM (by protocol); 300,000 compounds, 0.32% hits;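 active = mean activation of at least 10% of the iron chelator positive control signal, with at least half of replicates also reaching 10%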
GAA850 FXN act: frataxin GAA850 promoter activation | HEK293 lucGAA850 FXN promoter luciferase reporter, 24 h; percent of 10 µM SAHA response | activation, % at 6 µM | 360,000 compounds, 0.56% hits;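 active = activation above the average of all compounds screened plus 3 SD, cutoff fixed separately per campaign, cut at about 7.5% in these data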;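 note: 0% = DMSO wells and 100% = 10 µM SAHA wells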
An asterisk follows results filed as active; x = no result shown; + = active, no number.

SMILES	Hsp70 act	GalR3 antag	SMARCA2 activ	HIF activator	GAA850 FXN act
COc1ccccc1C(=O)Nc1nc(-c2ccc(S(=O)(=O)N3CCOCC3)cc2)cs1	-1	94*	-7	0	-14
O=C(N/N=C/c1ccc(O)cc1O)c1ccc(CN2C(=O)c3cccc4cccc2c34)cc1	0	-2	-5	13*	-5
O=C(N/N=C/c1cccnc1)c1ccc(NC(=O)c2ccc(Cl)cc2)cc1	x	-9	-2	39*	0
O=C(c1ccc(C#Cc2ccccc2)cc1)N1CCC(O)CC1	x	x	1	x	x
O=C(NCCc1ccccc1)c1cc2ncc(Br)cn2n1	0	-4	8.1*	1	1
Clc1cccc(Oc2ncc(CN3CCOCC3)s2)c1	2	-5	7.9*	1	4
CCC1CCc2sc(C(=O)NNC(=O)c3ccncc3)cc2C1 (stereo not given)	x	-2	6	0	1
CCOC(=O)N1CCN(C(=O)c2ccc(Cn3c(=S)[nH]c4cc(OCC)c(OCC)cc4c3=O)cc2)CC1	1	-3	-1	18*	-2
COc1ccccc1OC(C)C(=O)Nc1nc(-c2ccc(S(=O)(=O)N3CCOCC3)cc2)cs1 (stereo not given)	0	-4	-2	-1	1
CC(=O)N(O)CCCCCNC(=O)CCC(=O)N(O)CCCCCNC(=O)CCC(=O)N(O)CCCCCN	0	-5	1	19*	0
Cc1nc2ncnn2c(C)c1CCC(=O)N1CCc2ccccc2C1	0	-3	7.9*	0	0
Cc1c(/C=N/Nc2nc3ccccc3[nH]2)c2ccccc2n1C	x	-3	-3	8	6
Cc1n[nH]c(=S)n1/N=C/c1ccccc1OCc1ccc(Cl)cc1	0	7	0	2	8.3*
C#CCNC(=O)C[C@H]1C[C@@]2(C(=O)OC)C(=C[C@H](C(C)C)O[C@@H]2C2CC2)N(CCC2=CCCCC2)C1=O	x	x	-3	x	x
Cc1ccc(N2CC(=O)Nc3c(sc4nc(C)cc(C)c34)C2=O)cc1	x	1	2	26*	2
COc1ccccc1NC(=S)OC1CCC12CCC(c1ccccc1)CC2 (stereo not given)	x	x	0	x	x
O=C(O)c1ccccc1Nc1ccc([N+](=O)[O-])cc1C(=O)O	x	4	1	14*	0
CCOC(=O)c1cc2c(ccn2C)n1CC(=O)N1CCN(c2ccccc2)CC1	0	6	-1	288*	-2
O=C(NCc1ccco1)c1cc(-c2ccc(F)cc2)on1	0	-4	4	5	7
Cc1ccsc1C(=O)NNC(=O)C1C2C=CC(C2)C1C(=O)O (stereo not given)	0	-2	9.0*	x	3
COC(=O)[C@]12C[C@H](CC(=O)N3CCCC3)C(=O)N(Cc3ccc(Cl)cc3Cl)C1=C[C@H](COCc1ccccc1)O[C@@H]2C	x	x	-3	x	x
Cn1c(NC(=O)c2ccccc2)nc(Cc2ccccc2)c1Cc1ccccc1	x	x	-6	x	x
O=C1C(=Cc2ccco2)CCC1=Cc1ccco1	x	-4	-4	x	3
COc1ccccc1N(CC(=O)NC1CCCCC1)S(C)(=O)=O	0	5	-3	94*	0
Cc1c(Nc2cc(Cl)c3nonc3c2[N+](=O)[O-])c(=O)n(-c2ccccc2)n1C	2	2	-13	x	13*
SMILES	Hsp70 act	GalR3 antag	SMARCA2 activ	HIF activator	GAA850 FXN act
CC(C)(C)OC(=O)N1CCC2CCN(S(C)(=O)=O)CC21 (stereo not given)	x	-3	1	x	x
N#C/C(=N\Nc1ccc(Cl)cc1)C(=N)N1CCCCC1	0	-2	2	1	4
CCOC(=O)c1ccccc1NC(=O)c1cc(S(=O)(=O)N2CCOCC2)ccc1F	0	13*	1	-1	0
COCCn1c(NC(=S)NC(=O)C23CC4CC(CC(C4)C2)C3)cc(=O)[nH]c1=O	x	-2	-2	0	12*
COc1cc(C(=O)c2ccc3c(c2)OCO3)cc(OC)c1OC	x	-5	-1	x	-6
Cc1cc(N2CCN(CC(C)(C)O)C[C@H]2C)ccc1N1CCN(Cc2ccccc2)[C@@H](C)C1	x	-8	0	x	x
COCCNC(=O)CN1C(=O)CC(C)(C)S(=O)(=O)c2ccccc21	0	-2	6	0	13*
CCCCNC(=O)C[C@H]1C[C@@]2(C(=O)OC)C(=C[C@H](C(C)C)O[C@@H]2C2CC2)N(Cc2ccc(Cl)cc2Cl)C1=O	x	x	-2	x	x
CCn1c2ccccc2c2nnc(SCC(=O)NC(CC(C)C)C(=O)OC)nc21 (stereo not given)	0	-4	7.8*	0	-1
C/C(=N\Nc1nc2ccccc2[nH]1)c1ccccn1	x	-7	-8	179*	-9
CS(=O)(=O)c1ccc(C(=O)OCc2nnc(-c3ccc(Cl)cc3)o2)cc1[N+](=O)[O-]	0	x	x	1	14*
Cc1ccc(C(C)C)c(OCc2ccc(C(=O)N/N=C/c3cccc(O)c3O)cc2)c1	-1	10	-5	70*	-11

High-throughput results (PubChem BioAssay)
